We go through 34 compounds from ChEMBL document CHEMBL4513149, “CO-ADD screening of MMV (CH) - MMV compounds” (2021).

Assay [1] has as its system Klebsiella pneumoniae. The note with it: Concentration 20 uM; ASSAY_TEST Inhibition of Bacterial Growth; detection method Absorption (OD600); MEDIA CAMHB; plate type 384well; NBS; CORNING #3640; time 18 hr.
Assay [2] relates to Candida albicans. The note with it: 20 µM.
Assay [3] has as its system Cryptococcus neoformans. Particulars: Concentration 20 uM; ASSAY_TEST Inhibition of Fungal Growth; detection method Resazurin; Absorption (OD600-OD570); plate type 384well; NBS; CORNING #3640.

Entries with a potency or affinity are not part of this list.

By Inhibition is commonly meant the change of the read-out against control, counted positive when it falls. On to `Cc1cc(C)c2cc(C(=O)NC3CCCCCCC3)[nH]c2c1`, for which the figures for the Inhibition in assay [1], in assay [2] and in assay [3] were 18.42%, 3.94% and -6.05%, respectively.
As to `CC1CC1C(=O)NC1CCN(CC2(c3ccccc3)CCCCC2)CC1` (configuration not stated), the Inhibition is 16.4% in assay [1], 3.19% in assay [2] and -6.72% in assay [3].
In the same order, the values of `Cl.O[C@@H](c1cc(C(F)(F)F)nc2c(C(F)(F)F)cccc12)[C@H]1CCCCN1` are -6.56%, 6.48% and 1.73%.
In the case of `Cl.O=C(Nc1ccc(N2CCNCC2)nc1)c1oc(-c2ccccc2)nc1C(F)(F)F`, the Inhibition in assay [1] was 2.54%; in assay [2], 2.72%; in assay [3], -3.82%.
For `Cc1ccc2nc(Cl)c(CNCc3cccs3)cc2c1`, the Inhibition in assay [1] was 1.61%; in assay [2], 2.37%; in assay [3] it was -15.9%.
For `FC(F)(F)c1ccc(N(c2cccnc2)C2CCN(c3ccc(C(F)(F)F)cn3)CC2)cc1`, in that order: 14.96%, 2.59% and -3.19%.
As to `COc1ccc(-c2nn(C(C)C)c3ncnc(N)c23)cc1OC`, the figures for the Inhibition in assay [1], in assay [2] and in assay [3] were 10.07%, 2.58% and -0.18%, respectively.
For `COc1ccc(C(=N)N)cc1-c1cn(-c2ccc(C(=N)N)cc2)nn1.Cl.Cl`, in that order: 8.73%, 3.44% and 4.63%.
In the same order, the values of `Cc1ccc(S(=O)(=O)N2CCN(C(=O)c3cc(-c4ccccc4)n[nH]3)CC2)cc1` are -15.32%, 6.95% and -7.39%.
In the same order, the values of `CC(C)(CN)c1nc(-c2ccc(Cl)c(O)c2)c(-c2ccnc(N)n2)[nH]1.O=C(O)C(F)(F)F.O=C(O)C(F)(F)F` are 15.34%, 2.09% and -6.49%.
In the case of `CC(C)(C)OC(=O)N1CCN(c2cc(-c3ccc(Oc4ccccc4)cc3)n[nH]2)CC1`, the figures for the Inhibition in assay [1], in assay [2] and in assay [3] were 20.96%, 5.58% and -7.43%, respectively.
`O=C(Nc1cccc(-c2ccc(NCCCN3CCCC3)nc2)c1)c1ccccc1`: the Inhibition turned out to be 8.2% in assay [1], 3.22% in assay [2] and 16.14% in assay [3].
Regarding `CCN(CC)CCCCCCNc1cc(OC)cc2c(C)ccnc12.Cc1ccc(S(=O)(=O)O)cc1`, the Inhibition came out at 14.1% in assay [1], 2.19% in assay [2] and 2.4% in assay [3].
In the same order, the values of `c1ccc(Oc2ccc(-c3cc(C4CCOCC4)[nH]n3)cc2)cc1` are 16.38%, 7.75% and 0.97%.
For `COc1ccc(C2=NCCN2)cc1-c1cn(-c2cccc(C3=NCCN3)c2)nn1.O=C(O)C(F)(F)F.O=C(O)C(F)(F)F`, in that order: 17.32%, 2.35% and -2.18%.
Turning to `CC(C(=O)N1CCCC1)N1CCN(S(=O)(=O)c2ccc(C(C)(C)C)cc2)CC1` (configuration not stated), the Inhibition in assay [1] is 0.26%; in assay [2], 2.42%; in assay [3] it was -10.06%.
For `Cc1cc(C)n(-c2ccc(NC(=O)C3CCN(Cc4cnc(C)s4)CC3)cc2)n1`, the Inhibition in assay [1] was 8.14%; in assay [2] it was 2.85%; in assay [3] it was -6.76%.
`CC(C)C(C(=O)Nc1ccc(S(=O)(=O)N(C)C)cc1)c1ccc(Cl)cc1` (configuration not stated): the results for the Inhibition in assay [1], in assay [2] and in assay [3] were -12.7%, 4.83% and -3.24%, respectively.
In the same order, the values of `O=C1Nc2ccc(Br)cc2C12NCCc1c2[nH]c2ccccc12` (configuration not stated) are 4.49%, 2.19% and -1.68%.
For `COc1ccc(OC(C)C(=O)Nc2ccc(Cl)cc2C)cc1` (configuration not stated), the Inhibition came to 4.92% in assay [1], 7.33% in assay [2] and 5.96% in assay [3].
As to `O=C(C(Cc1c[nH]c2ccccc12)NS(=O)(=O)c1ccc(Cl)cc1)N1CCCCC1` (configuration not stated), the results for the Inhibition in assay [1], in assay [2] and in assay [3] were 4.11%, 2.45% and -6.5%, respectively.
For the compound `CCOc1ccc(-c2nc(NC(=O)CS(=O)(=O)c3ccccc3)sc2C)cc1`, the values for the Inhibition in assay [1], in assay [2] and in assay [3] were 8.83%, 3.16% and -9.26%, respectively.
`Nc1cccnc1Nc1ccc(Cl)cc1`: the Inhibition in assay [1] is 2.25%; in assay [2] it was 1.73%; in assay [3], -10.6%.
For `O=C1N(Cc2cc3ccccc3s2)CC2CN(Cc3ccccc3)CCN12` (configuration not stated), the Inhibition in assay [1] is 2.73%; in assay [2], 2.62%; in assay [3] it was -4.73%.
In the same order, the values of `O=C(Nc1cnc2ccccc2c1)c1cccc(-n2cnnn2)c1` are 8.59%, 4.47% and -9.7%.
For `Cc1nn2c(O)c3c(nc2c1-c1ccc(F)cc1)CCCC3`, in that order: 11.6%, 3.69% and -6.74%.
Take `O=C(NCCc1ccccc1)c1cc(-c2cccnc2)cnc1NCC1CC1`: the Inhibition in assay [1] was -2.11%; in assay [2], 6.13%; in assay [3] it was -7.61%.
For `Nc1ncnc2[nH]nc(Cc3cccc4ccccc34)c12`, the Inhibition in assay [1] was 12.26%; in assay [2], 3.76%; in assay [3], -8.72%.
For the compound `O=C(Nc1nc(-c2ccccn2)cs1)c1cncn1-c1ccccc1`, the Inhibition was 11.31% in assay [1], 1.74% in assay [2] and -8.18% in assay [3].
In the same order, the values of `Nc1nc(N)c2c3c(sc2n1)CN(Cc1ccccc1)CC3` are 10.27%, 2.79% and -1.76%.
As for `C[C@H](C(N)=O)N1CCCC[C@H]1c1ccc(OCc2cccc(F)c2)cc1`, the Inhibition is 11.66% in assay [1], 2.64% in assay [2] and -9.53% in assay [3].
In the same order, the values of `O=C(c1[nH]nc2c1CCCC2)N1CCN(Cc2ccc3c(c2)OCO3)CC1` are 7.71%, 2.93% and -11.77%.
For `CCC(Sc1nc2ccccc2o1)C(=O)Nc1nccs1` (configuration not stated), in that order: 14.47%, 9.07% and -15.51%.
In the case of `Nc1ccc(C(=O)Nc2ccc(-c3nc4ccccc4o3)cc2)cc1`, the values for the Inhibition in assay [1], in assay [2] and in assay [3] were 7.66%, 15.1% and -12.24%, respectively.
